Assay results: the supplement of paper PMC8728848
Many of the other results were omitted from the sample, so the strongest signals are more common in it than they were.

What was measured:
Assay in all cases: glycan array binding signal (z-score within array); higher = stronger binding
Conditions in all cases: glycan notation: IUPAC condensed, linker removed
Fuc(a1-2)Gal = biological target: Fuc(a1-2)Gal
Summary of the method: (§1)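 From the Consortium for Functional Glycomics database, 3228 arrays were curated, keeping only those whose protein sequence was available. Binding is given as a within-array Z-score averaged across arrays sharing a protein sequence and across linkers. Negative Z-scores can be read as non-binding.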

Fuc(a1-2)Gal(b1-3)GlcNAc = biological target: Fuc(a1-2)Gal(b1-3)GlcNAc
Summary of the method: as §1

Fuc(a1-2)[Gal(a1-3)]Gal = biological target: Fuc(a1-2)[Gal(a1-3)]Gal
Summary of the method: as §1

Gal(a1-3)Gal(b1-3)GlcNAc = biological target: Gal(a1-3)Gal(b1-3)GlcNAc
Summary of the method: as §1

Gal(a1-3)Gal(b1-4)Glc = biological target: Gal(a1-3)Gal(b1-4)Glc
Summary of the method: as §1

Gal(a1-6)Glc = biological target: Gal(a1-6)Glc
Summary of the method: as §1

Gal(b1-3)Gal(b1-4)GlcNAc = biological target: Gal(b1-3)Gal(b1-4)GlcNAc
Summary of the method: as §1

[1] = biological target: Gal(b1-3)GlcNAc(b1-3)Gal(b1-4)Glc
Summary of the method: as §1

[2] = biological target: Gal(b1-3)[Fuc(a1-4)]GlcNAc
Summary of the method: as §1

[3] = biological target: Gal(b1-4)GlcNAc(b1-3)[GlcNAc(b1-6)]Gal(b1-4)GlcNAc
Summary of the method: as §1

[4] = biological target: Gal(b1-4)GlcNAc(b1-6)[Gal(b1-3)]GalNAc
Summary of the method: as §1

Gal3S(b1-4)Glc = biological target: Gal3S(b1-4)Glc
Summary of the method: as §1

Gal6S(b1-4)Glc6S = biological target: Gal6S(b1-4)Glc6S
Summary of the method: as §1

Gal6S(b1-4)GlcNAc6S = biological target: Gal6S(b1-4)GlcNAc6S
Summary of the method: as §1

[5] = biological target: GalNAc(b1-3)Gal(a1-4)Gal(b1-4)GlcNAc
Summary of the method: as §1

[6] = biological target: GlcNAc(b1-2)Gal(b1-3)GalNAc
Summary of the method: as §1

[7] = biological target: GlcNAc(b1-4)Gal(b1-4)GlcNAc
Summary of the method: as §1

[8] = biological target: Man(a1-2)Man(a1-2)Man(a1-3)Man
Summary of the method: as §1

[9] = biological target: Man(a1-2)Man(a1-3)[Man(a1-2)Man(a1-6)]Man(a1-6)[Man(a1-2)Man(a1-2)Man(a1-3)]Man(b1-4)GlcNAc(b1-4)GlcNAc
Summary of the method: as §1

[10] = biological target: Neu5Ac(a2-3)Gal(b1-3)GalNAc
Summary of the method: as §1

[11] = biological target: Neu5Ac(a2-3)Gal(b1-4)GlcNAc(b1-2)Man(a1-3)[Neu5Ac(a2-6)Gal(b1-4)GlcNAc(b1-2)Man(a1-6)]Man(b1-4)GlcNAc(b1-4)GlcNAc
Summary of the method: as §1

[12] = biological target: Neu5Ac(a2-3)Gal(b1-4)GlcNAc(b1-6)[Gal(b1-3)]GalNAc
Summary of the method: as §1

Neu5Ac(a2-8)Neu5Ac = biological target: Neu5Ac(a2-8)Neu5Ac
Summary of the method: as §1

[13] = biological target: Neu5Ac9Ac(a2-6)Gal(b1-4)GlcNAc
Summary of the method: as §1

[14] = biological target: Neu5Gc(b2-6)Gal(b1-4)GlcNAc
Summary of the method: as §1

B1: Langerin CRD (Homo sapiens), Q9UJ71 (protein)
chain: QVVSQGWKYFKGNFYYFSLIPKTWYSAEQFCVSRNSHLTSVTSESEQEFLYKTAGGLIYWIGLTKAGMEGDWSWVDDTPFNKVQSVRFWIPGEPNNAGNNEHCGNIKAPSLQAWNDAPCDKTFLFICKRPYVPSEPSAWSHPQFEK
glycan array binding signal (z-score) (Fuc(a1-2)Gal): 0.647
glycan array binding signal (z-score) (Fuc(a1-2)Gal(b1-3)GlcNAc): 0
glycan array binding signal (z-score) (Fuc(a1-2)[Gal(a1-3)]Gal): 4.04
glycan array binding signal (z-score) (Gal(a1-3)Gal(b1-3)GlcNAc): -0.623
glycan array binding signal (z-score) (Gal(a1-3)Gal(b1-4)Glc): -0.487
glycan array binding signal (z-score) (Gal(a1-6)Glc): -0.427
glycan array binding signal (z-score) (Gal(b1-3)Gal(b1-4)GlcNAc): -0.488
glycan array binding signal (z-score) [1]: -0.48
glycan array binding signal (z-score) [2]: -0.279
glycan array binding signal (z-score) [3]: 0.314
glycan array binding signal (z-score) [4]: -0.489
glycan array binding signal (z-score) (Gal3S(b1-4)Glc): -0.325
glycan array binding signal (z-score) (Gal6S(b1-4)Glc6S): 4.01
glycan array binding signal (z-score) (Gal6S(b1-4)GlcNAc6S): 6.72
glycan array binding signal (z-score) [5]: -0.356
glycan array binding signal (z-score) [6]: 4.61
glycan array binding signal (z-score) [7]: 1.57
glycan array binding signal (z-score) [8]: 4.1
glycan array binding signal (z-score) [9]: -0.352
glycan array binding signal (z-score) [10]: -0.547
glycan array binding signal (z-score) [11]: -0.647
glycan array binding signal (z-score) [12]: -0.693
glycan array binding signal (z-score) (Neu5Ac(a2-8)Neu5Ac): -0.544
glycan array binding signal (z-score) [13]: -0.422
glycan array binding signal (z-score) [14]: -0.263
